Measurements as given in PubChem BioAssay AID1159580 (chemical genetic matrix, 2015).
About 2,000 (36%) of roughly 5,500 compounds were called active. Another 18% or so got no clear call; they are omitted. Cut-off read from the data, not from the text of the source: active = normalized growth mostly below about 0.91 (no sharp cut-off); inconclusive = no clear call, values can overlap the other calls; inactive = mostly above about 0.92. Some of the results follow.

Test: chemical genetic growth profiling, strain panel (AID 1159580);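 note: tested at 20 µM; growth read once vehicle control cultures reached saturation at 30 °C; 1 = growth at the plate median or of vehicle wells; lower values mean less growth of the strain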
Conditions: S. cerevisiae deletion strains, growth OD

Measured: normalized growth

Cc1ccc(-c2nn(-c3ccccc3)c(=O)c3ccccc23)cc1C
active: locus YEL061C, strain CIN8, hits give low values 0.908 | locus YHR030C, strain SLT2, hits give low values 0.504 | locus YLR039C, strain RIC1, hits give low values 0.634 | locus YLR085C, strain ARP6, hits give low values 0.736 | locus YLR262C, strain YPT6, hits give low values 0.629 | locus YPR135W, strain CTF4, hits give low values 0.612
inactive: locus YAL013W, strain DEP1, hits give low values 0.953 | locus YBR229C, strain ROT2, hits give low values 0.968 | locus YCL061C, strain MRC1, hits give low values 0.967 | locus YDL101C, strain DUN1, hits give low values 0.957 | locus YDR150W, strain NUM1, hits give low values 0.978 | locus YGR078C, strain PAC10, hits give low values 0.955 | locus YGR229C, strain SMI1, hits give low values 0.984 | locus YHR087W, strain rtc3, hits give low values 0.922 | locus YJL187C, strain SWE1, hits give low values 0.979 | locus YJR043C, strain POL32, hits give low values 0.998 | locus YJR075W, strain HOC1, hits give low values 0.908 | locus YKL190W, strain CNB1, hits give low values 0.977 | locus YLR058C, strain SHM2 (second series), hits give low values 0.967 | locus YML094W, strain GIM5, hits give low values 0.922 | locus YMR219W, strain ESC1, hits give low values 0.962 | locus YMR263W, strain SAP30, hits give low values 0.937 | locus YNL153C, strain GIM3, hits give low values 0.992 | locus YNL298W, strain CLA4 (second series), hits give low values 0.936 | locus YNL322C, strain KRE1, hits give low values 0.964 | locus YNR030W, strain Alg12, hits give low values 0.918 | locus YOL006C, strain TOP1, hits give low values 0.804 | locus YPL055C, strain LGE1, hits give low values 0.928 | locus YPL241C, strain CIN2, hits give low values 0.917
